In PubChem BioAssay AID540308 (The Scripps Research Institute Molecular Screening Center, 2011) one finds activation data, which are given here for 89 compounds.

Among all 360,000 compounds or so, about 3,500 (0.97%) were called active. The entries come from a sample that favours actives as a whole. A number with no mark means an inactive call.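 How the source made its calls: active means activation above a per-plate cutoff, the mean activation of sample wells on that plate plus 3 SD (cut at about 8% in these data); inactive means the rest.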

Melanocortin receptor 4 (Homo sapiens), sequence (P32245 whole entry, looked up): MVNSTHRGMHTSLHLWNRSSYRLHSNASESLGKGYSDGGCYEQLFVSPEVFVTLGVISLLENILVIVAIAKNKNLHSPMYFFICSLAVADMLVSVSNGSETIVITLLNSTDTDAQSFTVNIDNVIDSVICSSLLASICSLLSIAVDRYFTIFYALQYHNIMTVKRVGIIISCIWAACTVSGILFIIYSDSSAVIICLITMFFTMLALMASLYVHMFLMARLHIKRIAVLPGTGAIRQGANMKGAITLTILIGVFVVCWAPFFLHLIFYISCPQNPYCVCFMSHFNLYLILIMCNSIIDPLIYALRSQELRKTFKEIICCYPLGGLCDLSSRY

The assay concerns the target Melanocortin receptor 4 (Homo sapiens) (UniProt P32245). Put plainly: activators of MC4R beta-arrestin recruitment – cell-based, luminescence, agonist arm of biased-ligand search, primary screen (AID 540308). The conditions noted are these: U2OS MC4R beta-arrestin complementation, at 8.9 µM, active compounds read high, percent of melanotan II response, DMSO zero. (In general: Activated receptors often draw arrestin, which recruitment assays turn into a signal.)
Take `COc1ccc(CN2CCC(C)(Oc3cccc(F)c3)C2)c2ccccc12` (centres undefined): the activation was 0.37%.

Consider `CNc1cc(-c2c(OC)cccc2OC)ncn1`, for which the activation is 0.41%.

On to `COc1ccccc1N1CCN(C(=O)c2cn(-c3ccccc3)nc2-c2cccnc2)CC1`, for which the activation is 0.24%.

`COc1ccc(-n2nnc3c(=O)n(CC(=O)N4CCC(Cc5ccccc5)CC4)cnc32)cc1`: the activation is 3.13%. For the compound `CCOc1ccc(C(=O)Nc2ccc(S(=O)(=O)NCC3CCCO3)cc2)cc1OCC` (centres undefined), the activation is -3.73%.

Consider `CCOC(=O)c1[nH]c2c(c1-c1ccccc1)C(=O)CC(c1ccc(Cl)cc1)C2` (centres undefined), for which the activation is 13.1% (active). The value for `Cc1cccc(C)c1Cn1c(C)c(C(=O)NCc2cccc(Cl)c2)sc1=O` was -0.04%. With `N/C(=N\OC(=O)N1c2ccccc2Sc2ccccc21)c1ccc(Br)cc1`, the activation is 8.26% (active). As to `Cc1[nH]c2ccccc2c1C(=O)COC(=O)c1c(-c2ccccc2)noc1C`, the activation was -0.48%. The value for `CC(=O)Nc1cccc(-c2cc3nc(NCc4cccnc4)n(C)c(=O)c3s2)c1` was 0.57%; that for `NCCCNC(=S)NCCCN(Cc1ccc(Cl)cc1)c1ccc(Br)cn1` was 5.16%; that for `CCOC(=O)C1(C)CCCN(C(=O)c2ccc(N(C)C)cc2)C1` (centres undefined) was -1.51%. In the case of `Cc1cc(Br)ccc1NC(=O)CCCOc1cc(=O)n(C)c2ccccc12`, the activation is -1.42%. In the case of `Cc1ccc2nc(-c3ccc(SCC(=O)Nc4cc(C)on4)nc3)[nH]c2c1`, the activation is -0.33%. On to `O=C(COC(=O)c1ccccc1Cl)NC1CCCCCCC1`, for which the activation was -2.78%.

With `CC(=O)Nc1ccc(CNc2nc(NCCN(C)C)nc3cc(-c4ccccc4)sc23)cc1`, the activation is 0.89%.

`CC1(C(=O)NS(=O)(=O)Cc2cccc(Cl)c2)CCN1C(=O)Cc1ccc(Cl)cc1Cl` (centres undefined): the activation was 1.12%.

Turning to `N#CC(=C1SC=CS1)c1nc(-c2ccccc2)cs1`, the activation was 30.3% (active). For `COc1ccc(Cn2cccc(NC(=O)Nc3ccc(C#N)cc3)c2=O)cc1`, the activation was 8.99% (active). The same measure for `COc1cccc(NC(=O)C2(C)CCN2Cc2ccccc2Cl)c1` (centres undefined): 2.88%.

For `O=C(NCCCN1CCOCC1)c1cc(-c2cccc(O)c2)on1`, the activation was -2.51%.

As to `CC(C)(C)c1ccc(S(=O)(=O)NC(=O)C2(C)CCN2C(=O)CC2CC2)cc1` (centres undefined), the activation is -2.01%. For `O=C(NNc1cc(Cl)ccc1Cl)c1cccnc1Cl`, the activation was -2.02%. The same measure for `COc1cccc(Cn2cc(/C=N/NC(=O)c3cc(O)cc(O)c3)c3ccccc32)c1`: -2.32%. In the case of `CCN(c1ccccc1)S(=O)(=O)c1ccc(C(=O)Nc2ccccc2OC)cc1`, the activation was 0.77%.

Regarding `COc1cccc(NC(=O)C2(C)CCN2C(=O)CCC2CCCC2)c1` (centres undefined), the activation is 2.96%. The same measure for `CCCc1c(C)nc2c(Br)cccc2c1Cl`: 0.46%.

Regarding `CC1CCN(C(=S)c2ccc(-c3ccc(Cl)cc3Cl)o2)CC1`, the activation is 2.82%.

For the compound `COc1ccc(C(=O)c2oc3ccc(Br)cc3c2NC(C)=O)cc1`, the activation is 11.7% (active).

`Cc1noc(C)c1-c1ccc(C(=O)NCc2ccncc2)c2occc12`: the activation is -0.03%. On to `COc1ccc(Nc2oc(-c3ccccc3Cl)nc2C#N)cc1`, for which the activation was 13.3% (active). `CC(=O)Nc1cc(-c2cccc(CO)c2)cn2c(-c3cccc(C(F)(F)F)c3)cnc12`: the activation is 4.6%.

Consider `Cc1ccc(-n2cc3ccc([N+](=O)[O-])cc3n2)cc1`, for which the activation is 16.1% (active). As for `COc1ccc(NC(=O)C2Cc3c(-c4cccc(NC(C)=O)c4)ccnc3O2)cc1OC` (centres undefined), the activation was -0.44%. As to `CC(=O)Nc1ccc(-c2ccnc3c2CC(C(=O)NC(C)C)O3)cc1` (centres undefined), the activation was -1.59%. The same measure for `O=C(Nc1ccc(Cl)cc1)C1Cc2c(-c3ccc4c(c3)OCO4)ccnc2O1` (centres undefined): 1.36%; for `CC1(C(=O)NCc2ccc(F)c(F)c2)Cc2c(-c3ccc4c(c3)OCO4)ccnc2O1` (centres undefined): -2.86%; for `COc1ccc(C(=O)n2nc(-c3ccc(C)cc3)nc2N)cc1OC`: 15.4% (active). Turning to `Cc1ccccc1-c1nc(NC(C)C)nc2cc(-c3ccccc3)sc12`, the activation is -0.61%. The value for `Cc1ccc(C(=O)Cn2cc([N+](=O)[O-])nc2C)cc1` was -1.74%; that for `CCN(C(=O)COC(=O)c1ccc(COc2ccc3c(C)cc(=O)oc3c2)cc1)C1CCS(=O)(=O)C1` (centres undefined) was -3.78%. As for `Cc1cc(/C=C(/C#N)C(=O)Nc2ccc(Cl)cc2)c(C)n1-c1cccnc1`, the activation was 11.4% (active). Take `CCc1nc2ccc(C(=O)N(C)Cc3ccco3)cn2c1N(C)C(=O)Cc1ccccc1`: the activation is -1.99%. The value for `CCOc1ccc(/C=C/C(=O)OCC(=O)c2ccccc2OC)cc1OC` was 12.9% (active).

With `C[C@H]([C@@H](O)[C@@H](O)[C@@H](C)C(C)(C)C)[C@H]1CC[C@H]2C3CC[C@H]4C[C@H](OS(=O)(=O)O)[C@@H](OS(=O)(=O)O)C[C@]4(C)[C@H]3CC[C@]12C` (some centres undefined), the activation is 0.15%. Regarding `COc1ccc(C2CC(c3cccc(OC)c3)=NN2c2ccc(S(N)(=O)=O)cc2)cc1` (centres undefined), the activation was -0.4%. Turning to `C/C(=N\OCC(=O)Nc1ccc(Br)cc1)c1cccs1`, the activation is -4.16%. Regarding `CCN(c1ccccc1)S(=O)(=O)c1ccc(NC(=O)C(C)(C)C)cc1`, the activation was -0.35%.

As to `O=C(NCc1ccccc1)C1CCCN(c2nc3ccsc3c(=O)s2)C1` (centres undefined), the activation was 8.43% (active). On to `O=C(CCc1ccccc1Cl)Nc1ccc(S(=O)(=O)Nc2nccs2)cc1`, for which the activation is -1.67%. The same measure for `CCOC(=O)C1=C(O)/C(=C/c2ccc(OCC(=O)Nc3ccc(C)cc3)cc2)N=C1C`: 16.8% (active); for `OC(c1ccc(F)cc1)c1ncc(-c2cccc(C(F)(F)F)c2)[nH]1` (centres undefined): 1.88%. The value for `COc1ccc(C(C)C)cc1-c1ccc2nncn2c1` was 0.08%; that for `CCc1nc2ccc(C(=O)NC3CCN(Cc4ccccc4)CC3)cn2c1N(C)CCN1CCOCC1` was -0.77%. The same measure for `O=C(CCCCCn1c(=S)[nH]c2cc3c(cc2c1=O)OCO3)N1CCN(c2ccc(F)cc2)CC1`: 13.7% (active); for `CCN(CC)c1ccc(/C=N/NC(=O)CNC(=O)c2cccs2)cc1`: -1.48%; for `O=C(NCc1ccc(F)cc1)c1cc(C2CCCCN2C(=O)c2cccs2)on1` (centres undefined): -0.1%. In the case of `CCc1nc2ccc(C(=O)N3CCN(S(=O)(=O)CC)CC3)cn2c1N(C=O)CCC(C)C`, the activation was -1.41%.

As for `Cc1ccc(COc2ccc(C(=O)NN)cc2)cc1`, the activation was 6.84%. Take `O=C(NCCc1c[nH]c2ccc(Cl)cc12)c1ccc([N+](=O)[O-])cc1`: the activation is 10.4% (active).

As for `COc1cccc(CNc2nc3cc(-c4csc5ccccc45)sc3c(=O)n2C)c1`, the activation is 6.53%.

As for `CC12CCC(=O)C=C1CCC1C2C(O)CC2(C)C1CCC2(O)C(O)CO` (centres undefined), the activation is -0.23%. Take `COc1cccc(-c2cc(NC(C)=O)c3ncc(-c4cccc(C(C)=O)c4)n3c2)c1`: the activation was 3%. For the compound `CCc1ccc(CNC(=O)C2CC(=O)N(CCc3ccc(C)cc3)C2)cc1` (centres undefined), the activation is -0.56%. The value for `CCCCNc1c(-c2ccc(OC)c(Sc3ccc(OC)cc3)c2)nc2ccc(Cl)cn12` was -1.91%. `CC1(C(=O)NS(=O)(=O)c2ccccc2)CCN1C(=O)c1ccccc1` (centres undefined): the activation is -1.65%. `CCOC(=O)C1(Cc2cccc(OC)c2)CCCN(C(=O)CCSC)C1` (centres undefined): the activation was -1.03%. For `COc1ccc(Cl)cc1C(=O)Nc1ccc(N(C)C(C)=O)cc1`, the activation was 0.11%. The value for `C=CCn1c(SCCOc2ccc(OC)cc2)nnc1C(NC(=O)c1ccc(OC)cc1)C(C)C` (centres undefined) was 2.5%; that for `CC1=C(C/C=C(\C)CCCC(C)CCCC(C)CCCC(C)C)C(=O)c2ccccc2C1=O` (centres undefined) was -1.56%. The same measure for `COc1ccc(CC(N)c2csc(NC(=O)NC(c3ccccc3)c3ccccc3)n2)cc1` (centres undefined): 13.1% (active); for `Cc1ccoc1C(=O)Nc1cccc(Oc2ccccc2)c1`: 0.82%; for `O=C(NCc1cccc(C(F)(F)F)c1)c1ccc2sc(COCCO)nc2c1`: -1.45%. Consider `CCc1nc2c(OCC(N)=O)cccn2c1N(C)C(=O)c1ccc(OC)cc1`, for which the activation is -1.44%. Turning to `O=C(COC(=O)c1ccccc1)Nc1ccccc1Sc1ccccc1`, the activation is -0.01%. In the case of `CC(=O)NC(c1ccccc1)c1nc(-c2cccc(C(C)C)c2)cs1` (centres undefined), the activation was -1.73%.

Take `COC(=O)Cc1ccc(OC2(C)CCN(Cc3ccc4c(c3)OCCO4)C2)cc1` (centres undefined): the activation was -0.74%. `COc1cccc(-c2ccc3c(c2)N(Cc2ccccc2OC)C(=O)C(C)S3)c1` (centres undefined): the activation was 0.04%.

For the compound `CCCOc1ccc(/C=N/NC(=O)C2CC2)c(OCCC)c1`, the activation is 0.66%. On to `O=C(COc1ccc(S(=O)(=O)N2CCCC2)cc1[N+](=O)[O-])N1CCCCC1`, for which the activation was -1.25%. With `CC(=O)Nc1cc(-c2ccc(N3CCN(C)CC3)cc2)cn2c(-c3ccc(F)cc3)cnc12`, the activation was 0.23%. Consider `CCOC(=O)N/N=C/c1cn(Cc2ccccc2Cl)c2ccccc12`, for which the activation is -2.13%.

As for `Cc1ccc(NC(=O)Nc2ccccc2)c(Br)c1`, the activation was 21.9% (active). Regarding `COc1ccc(NC(=O)C2(C)Cc3c(-c4cccc(NC(C)=O)c4)ccnc3O2)cc1` (centres undefined), the activation was -0.48%.

With `CC(=O)c1ccc(NC(=O)c2sc3nc4n(c(=O)c3c2C)CCCCC4)cc1`, the activation was -2.88%.

For `COc1ccc(CC(=O)Nc2sc(Cc3ccccc3)c(C)c2C(N)=O)cc1`, the activation was 9.06% (active).

For `CC1(Cc2ccccc2C#N)C(=O)Nc2ccc(-c3ccc4[nH]ccc4c3)cc21` (centres undefined), the activation was -2.44%. As for `OC(c1cc(Cl)cc(Cl)c1)c1ncc(-c2ccccc2C(F)(F)F)[nH]1` (centres undefined), the activation was -0.63%. Turning to `COc1ccccc1NC(=O)Nc1nnc(Cc2ccc(F)cc2)s1`, the activation is 13.2% (active).
